Consider eight molecules from PubChem BioAssay (NCI).

Common to all, as to test: NCI-60 one-dose screen, 48 h (100 = growth as untreated, 0 = no growth, -100 = all killed)
Conditions in all cases: 10 µM unless noted

Experiment [1] concerns SK-MEL-2 melanoma.
Experiment [2] concerns EKVX NSCLC.
The subject of experiment [3] is SN12C renal.
Experiment [4] relates to UO-31 renal.
Experiment [5] has as its system TK-10 renal.
For experiment [6], the system named is ACHN renal.
Experiment [7] relates to CAKI-1 renal.
Experiment [8] concerns A498 renal.
The test system of experiment [9] is CCRF-CEM leukemia.
Experiment [10] has as its system MOLT-4 leukemia.
The test system of experiment [11] is RPMI-8226 leukemia.
The subject of experiment [12] is OVCAR-8 ovarian.
Experiment [13] concerns OVCAR-5 ovarian.
The subject of experiment [14] is OVCAR-4 ovarian.
In experiment [15] the test system is SK-OV-3 ovarian.
Experiment [16] relates to IGROV1 ovarian.
Experiment [17] concerns OVCAR-3 ovarian.
The subject of experiment [18] is HS 578T breast.
Experiment [19] relates to NCI/ADR-RES ovarian.

This is part of a sample that, as a whole, favours compounds with a hit. Of some 83,000 tested, about 20% had one in any assay.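 Interpretation: 100, growth as untreated; towards 0, rising growth inhibition; 0, no net growth; 0 to -100, cell death. Compounds scoring below 10 were considered active.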 Unmarked numbers belong to inactive results. Active and inactive are the calls of the source.

As for `O=C(/C=C/c1ccc([N+](=O)[O-])o1)NNC(=O)c1cc2ccccc2cc1O`, the growth is -50.9% (active) in experiment [1]; 38.6% in [2]; 7.5% (active) in experiment [3]; 2.06% (active) in [4]; 19.3% in experiment [5]; -82% (active) in experiment [6]. The growth is 22.5% in experiment [7]; -51% (active) in experiment [8]; 6.58% (active) in [9]; 3.05% (active) in experiment [10]; -6.98% (active) in [11]; 8.19% (active) in [12]. Further, the growth in experiment [13] is 45.7%; in [14], 29.3%; in [15], 32.8%; in experiment [16], -1.53% (active); in experiment [17], -32.3% (active); in experiment [18], 33%. Further, in [19], the growth was 5.33% (active).
Turning to `COc1ccc2c(c1)nc(NNC(=O)c1cnccn1)c1cccn12`, the growth in [1] is 64.8%; in experiment [2], 22.2%; in experiment [3], 35.4%; in [4], 4.76% (active); in experiment [5], 31.1%; in experiment [6] it was 7.83% (active). For the same molecule, the growth in experiment [7] was 21.3%; in experiment [8], 49.2%; in [9] it was 11.7%; in experiment [10] it was 5.36% (active); in [11], 23.5%; in [12] it was 24.1%. Further, the growth in [13] is 42.3%; in experiment [14], 17.5%; in experiment [15] it was 26.5%; in experiment [16], 16.3%; in experiment [17], 15.3%; in experiment [18], 78.2%. Besides, in [19], the growth was 9.97% (active).
For `Cc1cc(N2CCCC2)nc(N(CCCNc2ccnc3cc(Cl)ccc23)Cc2ccccn2)n1`, the growth was 71.7% in experiment [1]; 66.2% in experiment [2]; 52% in [3]; 5.6% (active) in [4]; 80.3% in experiment [5]; 80.8% in experiment [6]. Further, the growth is 84.4% in experiment [7]; 42% in experiment [8]; 55% in experiment [9]; 46.7% in [10]; 28% in experiment [11]; 49.2% in experiment [12]. Besides, the growth in [13] is 59.6%; in experiment [14], 81%; in [15] it was 76.5%; in [16] it was 50.7%; in experiment [17], 59.5%; in experiment [18], 72.6%. For the same molecule, the growth in [19] was 39.2%.
`NC[C@@H]1O[C@H](O[C@@H]2[C@@H](CO)OC(O[C@@H]3[C@@H](O)[C@H](N)C[C@H](N)[C@H]3OC3O[C@H](CN)[C@@H](O)[C@H](O)[C@H]3N)[C@@H]2O)[C@H](N)[C@@H](O)[C@@H]1O` (some centres not stated): the growth is 125% in [1]; 98.4% in experiment [2]; 117% in experiment [3]; 109% in [4]; 120% in experiment [5]; 105% in experiment [6]. The growth was 99.5% in experiment [7]; 108% in experiment [8]; 97.5% in experiment [9]; 112% in experiment [10]; 104% in [11]; 98% in [12]. Further, the growth in experiment [13] is 104%; in [14], 107%; in experiment [15], 119%; in experiment [16] it was 110%; in [17], 111%; in [18], 111%. For the same molecule, in experiment [19], the growth was 105%.
Take `COc1ccc2c(c1)c(-c1ccc(-c3cn(C)c4ccc(OC)cc34)o1)cn2C`: the growth was 45% in experiment [1]; 46.1% in [2]; 75.8% in experiment [3]; -8.28% (active) in experiment [4]; 83.3% in experiment [5]; 36.3% in [6]. The growth was 37.2% in [7]; 85.3% in experiment [8]; 61.8% in [9]; 63.5% in [10]; 25.5% in experiment [11]; 39.4% in experiment [12]. Also, the growth in [13] is 36.8%; in [14], -42.3% (active); in experiment [15] it was 93.4%; in [16] it was 70.2%; in experiment [17], 23.2%; in experiment [18] it was -31.2% (active). For the same molecule, the growth in experiment [19] was 38.7%.
For `O=C1CSC(c2c(Cl)cccc2Cl)N1c1nc(Cl)cc(=O)[nH]1` (configuration not stated), the growth in experiment [1] was 78.3%; in experiment [2], 119%; in experiment [3] it was 108%; in experiment [4], 79.8%; in experiment [5], 161%; in experiment [6] it was 111%. Further, the growth is 117% in experiment [7]; 121% in experiment [8]; 67.3% in experiment [9]; 171% in experiment [10]; 58.7% in [11]; 107% in experiment [12]. For the same molecule, the growth in experiment [13] was 94.4%; in [14] it was 130%; in [15], 109%; in [16], 71.9%; in experiment [17] it was 107%; in experiment [18] it was 109%. For the same molecule, the growth in experiment [19] was 95%.
Consider `COc1ccc(/C=C(\C#N)n2nnc3c(F)cccc32)cc1`, for which the growth in experiment [1] was 24.1%; in [2] it was 32.3%; in [3], 24.2%; in experiment [4], 39.4%; in experiment [5] it was 45.3%; in experiment [6], 28.3%. For the same molecule, the growth in experiment [7] is 24.8%; in experiment [8] it was -29.1% (active); in experiment [9], 18.9%; in [10], 14.4%; in [11], 17.9%; in experiment [12], 16.3%. Also, the growth in [13] was 15.7%; in experiment [14], 37.8%; in experiment [15], 39%; in experiment [16], 13.2%; in [17], -34% (active); in experiment [18], -4.6% (active). For the same molecule, in experiment [19], the growth was 0.281% (active).
For `Cc1ccc2nc(NC(=O)CSc3nc(Cl)c(C#N)c(-c4ccccc4)n3)sc2c1`, the growth in [1] is 102%; in [2] it was 102%; in [3] it was 98.2%; in [4] it was 80.7%; in [5], 107%; in experiment [6], 102%. Besides, the growth in [7] was 94.8%; in experiment [8], 102%; in [9], 105%; in experiment [10] it was 104%; in experiment [11] it was 96.9%; in [12], 98.3%. For the same molecule, the growth in experiment [13] is 104%; in experiment [14] it was 105%; in experiment [15], 95.7%; in experiment [16], 93.3%; in experiment [17], 107%; in experiment [18] it was 95.9%. The growth in experiment [19] is 102%.
